# An excerpt weighted towards active compounds, which were near 4.6% of everything screened.
# GAA850 FXN act – activators of GAA850 frataxin (FXN) promoter; HEK293 lucGAA850 FXN promoter luciferase reporter, 24 h; percent of 10 µM SAHA response; activation, % at 6 µM; 360,000 tested, 0.56% active;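 active = activation above the average of all compounds screened plus 3 SD, cutoff fixed separately per campaign, cut at about 7.5% in these data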;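 note: 0% = DMSO wells and 100% = 10 µM SAHA wells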
# HSF1 inh – HSF1 inhibition. NIH3T3-HGL HSE-luciferase, MG132-induced, luminescence 8 h; active compounds read low. activity change, negative = inhibition, % at 7.5 µM (by protocol). AID 2098. 300,000 tested, 0.77% active;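 active = more than half of replicate wells show activity change below -50%, luminescence cut by over half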;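 note: luciferase reports HSF-1 transcriptional activity via heat shock element; 0% = median of DMSO wells and -100% = zero luminescence signal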
# HSF1 activator – increases HSF-1 driven luciferase reporter signal | NIH3T3-HGL HSF-1 luciferase reporter, MG132, 8 h; 100% = twice DMSO control signal | activation, % at 9 µM | 300,000 tested, 1.7% active | AID 504408;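 active = mean replicate activation of at least 50% with a set share of replicates each reaching 50%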;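 note: 0% = median of the neutral control wells and 100% = twice that signal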
# AHR activator – activates the human aryl hydrocarbon receptor | activation, % at 5 µM | AHR-responsive luciferase reporter cells, luminescence | P35869 | AID 2796 | 320,000 tested, 2.5% active; in the data active = activation above about 47%;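 note: 0% = vehicle wells and 100% = reference agonist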
# Target sequence (P35869 whole entry, looked up): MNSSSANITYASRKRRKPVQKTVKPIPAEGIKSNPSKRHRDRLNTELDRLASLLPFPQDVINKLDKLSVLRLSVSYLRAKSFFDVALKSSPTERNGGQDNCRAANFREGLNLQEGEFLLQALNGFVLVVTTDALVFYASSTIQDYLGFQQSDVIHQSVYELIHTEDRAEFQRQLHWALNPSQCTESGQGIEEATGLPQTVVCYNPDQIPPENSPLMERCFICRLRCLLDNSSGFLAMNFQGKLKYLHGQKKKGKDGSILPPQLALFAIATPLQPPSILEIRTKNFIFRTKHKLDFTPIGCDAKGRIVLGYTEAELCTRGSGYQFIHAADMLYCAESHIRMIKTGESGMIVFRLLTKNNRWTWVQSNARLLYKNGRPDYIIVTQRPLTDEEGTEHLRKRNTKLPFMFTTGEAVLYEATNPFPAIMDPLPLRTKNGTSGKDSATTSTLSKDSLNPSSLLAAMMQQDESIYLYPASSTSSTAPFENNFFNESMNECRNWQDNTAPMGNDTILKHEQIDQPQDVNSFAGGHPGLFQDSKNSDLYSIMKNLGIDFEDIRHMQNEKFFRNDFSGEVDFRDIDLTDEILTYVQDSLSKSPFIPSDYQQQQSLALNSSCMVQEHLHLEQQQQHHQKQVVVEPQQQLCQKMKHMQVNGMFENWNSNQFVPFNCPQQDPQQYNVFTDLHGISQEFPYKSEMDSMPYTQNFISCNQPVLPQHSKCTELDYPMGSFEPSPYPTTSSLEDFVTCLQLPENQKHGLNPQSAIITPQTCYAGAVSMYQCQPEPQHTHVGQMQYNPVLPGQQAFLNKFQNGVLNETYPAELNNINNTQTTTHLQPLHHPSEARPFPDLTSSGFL
# Numbers without * were called inactive; ? = inconclusive; / = no result shown.
SMILES,GAA850 FXN act,HSF1 inh,HSF1 activator,AHR activator
CCOc1ccc2nc(/N=C/c3c(C)[nH]n(-c4ccccc4)c3=O)sc2c1,6.7,-2.0,4.0,45.0
O=C(Nc1ccccc1Cl)c1cc2ccccc2o/c1=N\O,6.7,35.0,72.4*,76.1*
Cc1ccc(OCC(=O)Nc2ccc([N+](=O)[O-])cn2)cc1C,1.5,0.7,18.5,11.9
CN(C)Cc1c(O)ccc2c(=O)c(-c3ccc(Cl)cc3)coc12,2.0,13.2,19.4,66.0*
CCc1ccc(OCC(=O)NC(NC(=S)Nc2ccc(C)cc2C)C(Cl)(Cl)Cl)cc1 (configuration not stated),0.7,13.7,3.7,8.2
CCC(=O)Nc1cc2nn(-c3ccccc3)nc2cc1Cl,6.3,7.5,25.9,50.7*
COc1cccc(C(=O)NNC(=O)c2ccccc2-n2cccc2)c1,0.2,-3.1,4.7,10.3
COc1ccc(-c2cccc(CCC(=O)N3CCN(c4cc(C)ccc4C)CC3)c2)cc1,0.4,/,/,/
CC(=O)N(CCc1ccccc1C)Cc1cc2cc3c(cc2[nH]c1=O)OCO3,-2.6,-5.4,13.6,60.5*
O=C(NCC(c1ccc(F)cc1)N1CCOCC1)c1ccc(-c2ccccc2)cc1 (configuration not stated),-0.3,/,/,-0.5
COc1ccccc1C(=O)Nc1cc(Cl)ccc1O,0.9,18.5,65.2*,34.7
Nc1cccc2c1C(=O)N(C(=O)/C=C/c1cccc(Br)c1)C2=O,3.6,129.8,106.5*,/
Cn1c(CCN2CCCCC2)nc2cc(NS(=O)(=O)c3ccc(Cl)cc3)ccc21,0.3,24.5,61.6*,-5.2
O=C(Nc1ccc(Br)cn1)c1cccc(C(=O)Nc2ccc(Br)cn2)c1,3.0,0.1,1.3,14.0
Cc1nn(C(C)C(=O)N2CCc3ccccc32)c(C)c1[N+](=O)[O-] (configuration not stated),1.2,1.5,-3.9,63.0*
CCn1nc(C(=O)NCc2nnc3ccccn23)c2ccccc2c1=O,-0.6,/,/,/
COc1ccc(NC(=O)c2ccco2)cc1NC(=O)c1cc2ccccc2o1,-1.3,0.4,-4.2,62.5*
COc1ccc(/C=N/NC(=O)c2ccccc2Cl)cc1CSc1nc2ccccc2s1,-1.7,-4.2,1.8,1.8
COc1ccc(Nc2cc(C)c3c(O)cccc3n2)cc1,1.0,13.0,10.9,1.3
CC(N1CCOC1=O)S(=O)(=O)c1ccccc1 (configuration not stated),-1.0,-76.4*,-80.9,0.6
CCOC(=O)N1CCN(C(=O)c2c(-c3c(Cl)cccc3Cl)noc2C)CC1,-0.3,-5.2,-3.4,-0.1
Cc1c(N=NC2=C(O)CCCC2=O)c(=O)n(-c2ccccc2)n1C,-0.2,-1.5,-13.9,51.4*
Cc1ccnc(NS(=O)(=O)c2ccc(NC(=O)COc3ccccc3)cc2)n1,0.9,-87.9*,-91.0,-0.1
O=C(Nc1ccc(Cl)cc1)C1=Cc2ccccc2OC1,-1.7,32.5,43.5,72.4*
Cc1cc(C)n(-c2c(C)[nH]c3ccccc23)n1,1.7,-3.6,29.3,3.6
SMILES,GAA850 FXN act,HSF1 inh,HSF1 activator,AHR activator
COc1ccc(/C=N/NC(=O)c2ccc3c(c2)OCO3)cc1,2.7,-3.1,1.7,12.6
C=CCNc1nc(N)c(C(=C(C#N)C#N)c2ccc(Br)cc2)s1,-1.4,-6.2,0.7,57.2*
O=C1CCn2nc(-c3ccc(Cl)cc3)cc2N1,2.9,13.8,5.2,47.5*
O=S(=O)(c1cc(Br)c(Cl)s1)N1CCCC1,0.1,-2.9,17.1,-2.6
Fc1ccc(NC(=S)NN=Cc2ccccc2Cl)cc1,0.3,/,/,/
O=C(CSc1nc2ncc(Br)cc2[nH]1)c1ccc([N+](=O)[O-])cc1,0.8,28.1,38.5,36.1
CCCNC(=O)CCc1nnc2ccc(N3CCC(C)CC3)nn12,1.3,3.0,-5.9,0.9
Cn1c(SCC(=O)N2c3ccccc3Sc3ccccc32)nnc1-c1ccco1,-1.4,7.8,18.3,1.3
CCc1ccc(CNCCSc2nnnn2C)cc1,0.3,-2.2,14.5,-3.5
O=C(Nc1ccccc1)c1cc2ccc3ccccc3c2s1,1.9,29.4,?,68.6*
CSc1nc(-c2ccccc2)cn1-c1ccc(NC(C)=O)cc1,6.3,-2.1,11.5,14.2
Cc1ccccc1NC(=S)N(Cc1ccccc1)Cc1cccs1,-0.8,19.7,29.0,-0.5
OCc1ccccc1-c1ccc2nccn2c1,2.4,/,/,/
CCCCCNC(=O)c1cn(CC)c2cc(N3CCN(C)CC3)c(F)cc2c1=O,0.1,4.6,9.8,13.5
COc1ccc(/C=C/c2nnc(NC(C)=O)s2)cc1,4.1,29.7,57.4*,17.9
O=C(CCCCn1c(=O)[nH]c2ccsc2c1=O)NCc1cccnc1,-3.5,-55.5*,-67.9,0.2
CCN(CC(=O)Nc1ccc(NC(C)=O)cc1)Cc1c(O)ccc2cc(Br)ccc12,1.2,100.9,127.1*,3.2
Cc1ccc(NC(=O)[C@@H](CC(C)C)NC(=O)[C@@H]2Cc3ccccc3CN2)cc1,-0.6,-2.9,9.9,1.3
CC(C)(Oc1ccc(Cl)cc1)C(=O)OCc1nc2ccsc2c(=O)[nH]1,-1.8,5.4,25.2,4.8
C/C(=N\NC(=O)c1cc(-c2ccc(Cl)s2)[nH]n1)c1ccncc1,-0.9,4.2,12.6,49.8*
C=CCn1cccc(C(=O)Nc2cc(OC)ccc2OC)c1=O,2.8,2.2,-0.7,59.6*
CCOc1ccc(C2=Nn3c(nnc3-c3ccccn3)SC2)cc1,0.6,-4.2,-9.7,6.3
C[C@@H]1CN([C@H](C)CO)C(=O)CCCn2cc(nn2)CO[C@H]1CN(C)C(=O)Nc1cccc2ccccc12,0.8,/,/,/
COc1cccc(CNC2CCCC2)c1,-2.5,-3.8,-7.2,-1.4
Cc1cccc(Cc2nnc(CCC(=O)N(C)CCc3ccccc3)o2)c1,3.1,39.8,64.2*,16.9
SMILES,GAA850 FXN act,HSF1 inh,HSF1 activator,AHR activator
Cc1ccc(NC(=O)/C=C/c2cccs2)c([N+](=O)[O-])c1,-1.3,35.6,62.7*,3.1
Cc1c(C)c2ccc(O[C@@H]3O[C@H](CO)[C@H](O)[C@H](O)[C@H]3O)c(C)c2oc1=O,1.0,0.9,5.9,/
Cc1cc(C(=O)CSc2nc3ccccc3o2)c(C)n1C1CC1,1.2,18.0,62.7*,-4.5
NC(=O)COC(=O)c1ccc2c(c1)S(=O)(=O)c1ccccc1C2=O,-0.3,-3.8,-6.7,-1.9
CC(C)(C)c1ccc(NC(=S)NCc2cccs2)cc1,2.5,105.5,144.9*,18.5
Cc1ccc(NC(=O)c2cc(NC(=O)c3ccccc3C(=O)O)ccc2N2CCCCC2)cc1,4.0,26.1,59.7*,11.8
Cc1cc(C)c(NC(=O)CSc2nnc(-c3ccco3)n2N)c(C)c1,1.4,-4.1,6.6,1.2
Cc1ccc(S(=O)(=O)N2CCN(C(=O)COC(=O)C3CC3C)CC2)c(C)c1 (configuration not stated),1.4,/,/,5.7
COc1cccc(NC(=O)c2ccnc(N3CCC(C(=O)NCc4ccccc4OC)CC3)c2)c1,3.6,66.3,111.2*,1.0

# Compound activity from PubChem.
